# In PubChem BioAssay AID493078 (National Center for Advancing Translational Sciences (NCATS), 2011):
# The list shows a part of the results. Results filed as inconclusive are left out. Active and inactive are the calls of the source. The call rests on the fitted dose curve; in most records, active means well fitted activation curve with a large enough effect; inconclusive means small, poorly fitted or top-dose-only effect; inactive means flat fitted curve, though single readings scatter. Where a SMILES comes first, the peptide text is derived from it. The star is where a group is joined. OPac = O=C(CO*)c1ccccc1; Bz = O=C(c1ccccc1)*
# Molecular target: Thyrotropin-releasing hormone receptor (Homo sapiens) (UniProt P34981)
# Sequence (P34981 whole entry, looked up): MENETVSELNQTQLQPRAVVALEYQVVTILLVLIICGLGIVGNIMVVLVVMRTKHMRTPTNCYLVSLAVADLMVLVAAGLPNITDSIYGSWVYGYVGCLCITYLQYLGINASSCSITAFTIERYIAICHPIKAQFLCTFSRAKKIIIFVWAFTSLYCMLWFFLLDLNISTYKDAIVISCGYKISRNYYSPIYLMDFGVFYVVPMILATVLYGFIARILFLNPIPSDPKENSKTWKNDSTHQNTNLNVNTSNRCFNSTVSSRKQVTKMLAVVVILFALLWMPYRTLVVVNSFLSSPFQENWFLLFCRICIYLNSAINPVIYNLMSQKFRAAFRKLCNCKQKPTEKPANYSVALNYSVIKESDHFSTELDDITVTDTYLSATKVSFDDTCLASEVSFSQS
# Assay: qHTS for Small Molecule Agonists and Allosteric Enhancers of Human TRH Receptor: Confirmation Screen for Agonists; further: 0% is about no effect; nearly all actives have a fitted effect of over 75% in size
# Settings: TRHR-expressing cells, agonist activation read-out; series mostly up to 46.1 µM; activation: at the top concentration
# Text: NIH Chemical Genomics Center [NCGC]
# NIH Molecular Libraries Probe Centers Network [MLPCN]
# Assay Submitter (PI): Marvin Gershengorn
# This project aims to identify small drug-like molecules that activate (agonists) the thyrotropin releasing hormone (TRH) receptor (TRHR) or enhance its TRH-stimulated activity (allosteric enhancers). TRHR, a drug-accessible cell surface receptor expressed in specific brain regions, and its ligand TRH have been implicated in several central nervous system disorders, including depression and anxiety. Small molecule TRHR agonists or allosteric enhancers that are metabolically stable and able to cross the blood-brain barrier might serve as probes to elucidate the roles of brain TRH receptors in animal models, and might be valuable as lead compounds for the development of drugs to treat patients with central nervous system disorders.
# Upon TRHR-Gq activation in TRHR cells, intracellular calcium is released from stores in the endoplasmic reticulum.
# For the HTS assay freshly prepared cells are plated at a density of 2000/well in 3 ul of complete DMEM medium containing 10% serum in 1536-well plates and cultured over night at 37 C in a humidified incubator with 5% CO2. The next day, 2 ul of a no wash calcium dye (ABD Bioquest) was added to the cells and plates were incubated at room temperature for 1 hour. For the assay, assay plates were loaded into the FDSS kinetic plate reader. A 10 cycle (1 second/cycle) baseline measurement is taken and then the FDSS online 1536 pintool delivers 23 nl of compound library (as well as TRH controls) to the plate. The plate is measured for kinetically at 1 cycle/sec for 180 seconds and is considered to be the agonist portion of the assay (eg, compounds which activate a positive calcium response during this portion are flagged as potential agonists). Following the 180 second read, 1 ul of either an EC20 (positive modulation assay) is delivered by an onboard pipette head. Measurements are taken kinetically for an additional 180 seconds.
# TRHR FDSS Screening Protocol
# 1. Reagent, 3 uL 2000 cells/well 1536 TC treated Black plate in media containing 10% FCS
# 2. Time, 18 hours, 33.5C 5% CO2 (cells grown at 37C)
# 3. Reagent, 2 uL ABD fluo-8 Ca dye
# 4. Time, 30 min-1.5hrs hours, Room temp (6 plates/batch)
# 5. Detector, EX 480/EM 530C, FDSS 10 cycles baseline (1sec/cycle)
# 6. Compound, 23 nL of stock solution from library
# 7. Detector, EX 480/EM 530C, FDSS 230 cycles (1sec/cycle) Agonist mode
# 8. Compound, 1 ul EC20 of TRH made up in HEPES HBSS, 10 nM final
# 9. Detector, EX 480/EM 530C, FDSS 100 cycles (1sec/cycle) Potentiator mode
row,Structure (SMILES),activation
1,O=C(CNC(=O)c1ccccc1)NCC(=O)OCC(=O)c1ccccc1 (Bz-Gly-Gly-OPac),-0.384% (inactive)
